Laboratory results: paper PMC5836133, “The intracellular immune receptor Rx1 regulates the DNA-binding activity of a Golden2-like transcription factor”
Over roughly 16,000 sequences, “e-score” has its median near -0.044; the highest 2% begin near 0.38. Many of the other results were omitted from the sample, so the highest values are more common in it than they were.

Target: T1, GST-NbGlk1(82-244) (Nicotiana benthamiana)
T1 chain: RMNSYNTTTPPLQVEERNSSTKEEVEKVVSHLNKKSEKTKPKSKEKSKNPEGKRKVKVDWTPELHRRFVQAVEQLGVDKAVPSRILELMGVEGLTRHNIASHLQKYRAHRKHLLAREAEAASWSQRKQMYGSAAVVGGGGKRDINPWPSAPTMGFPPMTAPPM
Assay: protein-binding microarray; NbGlk1 is a Golden2-like transcription factor of Nicotiana benthamiana; high values mean tight binding
Conditions: protein: recombinant; tags: GST (pTH6838); dsDNA, one strand shown

AGCGATCG and AATTCTAT are within error of each other in binding signal: 0.204 ± 0.00262 E-score for the first, 0.22 ± 0.114 E-score for the second.

Going from AATTGGAT to ATCTTAAT, the binding signal rises from 0.2 ± 0.0585 E-score to 0.321 ± 0.00718 E-score.

ATATTAAG and ATCCACAA are within error of each other in binding signal: 0.251 ± 0.0913 E-score for the first, 0.29 ± 0.0043 E-score for the second.

ATTTTATA and ATTTGCGA are within error of each other in binding signal: 0.281 ± 0.0713 E-score for the first, 0.294 ± 0.051 E-score for the second.

Compared with AGTAAAAT, ACTGAATA is lower in binding signal: 0.292 ± 0.0131 E-score for the first, 0.204 ± 0.00699 E-score for the second.

ATCTCTGG and ATCTCTGA are within error of each other in binding signal: 0.205 ± 0.0181 E-score for the first, 0.269 ± 0.143 E-score for the second.

First: ATCTCCTG
Second: ATCTCTTG
The binding signal of the first is lower: 0.3116 ± 0.00208 E-score for the first, 0.379 ± 0.0245 E-score for the second.

ATCTCGTG and ATATCTGA are within error of each other in binding signal: 0.357 ± 0.0779 E-score for the first, 0.399 ± 0.00857 E-score for the second.

ATATCGGG and ATATCAGA are the same in binding signal: 0.343 ± 0.0169 E-score for the first, 0.343 ± 0.0575 E-score for the second.

Compared with ATATCTGG, ATCTACTA is lower in binding signal: 0.401 ± 0.00925 E-score for the first, 0.341 ± 0.0266 E-score for the second.

ATCTGTGA and ATATGCTA are within error of each other in binding signal: 0.344 ± 0.0977 E-score for the first, 0.224 ± 0.0529 E-score for the second.

ACATAGAT and ATATTCAC are within error of each other in binding signal: 0.223 ± 0.0149 E-score for the first, 0.208 ± 0.132 E-score for the second.

Compared with ATCATAAA, ATCCAGGA is higher in binding signal: 0.232 ± 0.00949 E-score for the first, 0.328 ± 0.0422 E-score for the second.

Compared with AGTATCCG, AATCTGGT is higher in binding signal: 0.328 ± 0.0412 E-score for the first, 0.443 ± 0.0103 E-score for the second.

ATCTGGGG and AATCGGGT are within error of each other in binding signal: 0.27 ± 0.147 E-score for the first, 0.272 ± 0.0576 E-score for the second.

ATTCTGGA and ATCCTGGC are within error of each other in binding signal: 0.248 ± 0.0551 E-score for the first, 0.244 ± 0.119 E-score for the second.

AATCAGGG and AATCTGGG are within error of each other in binding signal: 0.313 ± 0.0785 E-score for the first, 0.428 ± 0.0442 E-score for the second.

First: AATCTGGC
Second: AATCTGGA
The binding signal of the first is lower: 0.416 ± 0.0222 E-score for the first, 0.452 ± 0.00746 E-score for the second.

First: ATCCTGGA
Second: AGTGAAAT
The binding signal of the first is higher: 0.296 ± 0.0334 E-score for the first, 0.208 ± 0.0317 E-score for the second.

ATTACGAA and ACCGTATC are within error of each other in binding signal: 0.341 ± 0.0714 E-score for the first, 0.274 ± 0.0523 E-score for the second.

AATGAGAT and ATTTCGGA are within error of each other in binding signal: 0.312 ± 0.0605 E-score for the first, 0.309 ± 0.0179 E-score for the second.

Going from ATTGCGAC to ATCAGTAA, the binding signal falls from 0.346 ± 0.0296 E-score to 0.214 ± 0.0917 E-score.

AATCATAC and AGCGAGAT are within error of each other in binding signal: 0.263 ± 0.039 E-score for the first, 0.269 ± 0.0866 E-score for the second.

AATATATA and AGAATAAT are within error of each other in binding signal: 0.27 ± 0.0135 E-score for the first, 0.206 ± 0.0577 E-score for the second.

Compared with ATCCGGCA, ATTGCGGA is higher in binding signal: 0.253 ± 0.0503 E-score for the first, 0.359 ± 0.0313 E-score for the second.

ATCTGGAA and ATCCTACA are within error of each other in binding signal: 0.351 ± 0.0575 E-score for the first, 0.298 ± 0.0179 E-score for the second.

First: AATATACA
Second: AATCAACT
The binding signal of the first is lower: 0.21 ± 0.00993 E-score for the first, 0.274 ± 0.00959 E-score for the second.

Compared with AATCTACA, AATCATCT is lower in binding signal: 0.401 ± 0.0303 E-score for the first, 0.205 ± 0.0194 E-score for the second.

First: AATCAACG
Second: AATCTACC
The binding signal of the first is lower: 0.247 ± 0.00961 E-score for the first, 0.404 ± 0.00847 E-score for the second.

Compared with AATCGACG, AATCTACG is higher in binding signal: 0.243 ± 0.0212 E-score for the first, 0.38 ± 0.0162 E-score for the second.

First: ATTCTATC
Second: AATCTACT
The binding signal of the first is lower: 0.261 ± 0.0903 E-score for the first, 0.406 ± 0.0108 E-score for the second.

First: ATTTTAGA
Second: ATCTCATA
The binding signal of the first is lower: 0.221 ± 0.0235 E-score for the first, 0.291 ± 0.0411 E-score for the second.

ATCCCCAA and ATAGGATA are within error of each other in binding signal: 0.276 ± 0.0488 E-score for the first, 0.247 ± 0.133 E-score for the second.

First: AAATATTA
Second: ATACAAAA
The binding signal of the first is higher: 0.313 ± 0.0186 E-score for the first, 0.251 ± 0.0113 E-score for the second.

AGCTAGAT and ATTGCGGG are within error of each other in binding signal: 0.216 ± 0.00676 E-score for the first, 0.26 ± 0.0952 E-score for the second.

Going from AATCGCGG to AAATAAAG, the binding signal falls from 0.317 ± 0.0232 E-score to 0.202 ± 0.0801 E-score.

ATATTGTG and ATATTGTC are within error of each other in binding signal: 0.235 ± 0.0938 E-score for the first, 0.261 ± 0.0163 E-score for the second.

First: AGATTGTA
Second: AGATTGTC
The binding signal of the first is lower: 0.3324 ± 0.00276 E-score for the first, 0.3936 ± 0.00333 E-score for the second.

First: AGATTGTG
Second: AGATCGTC
The binding signal of the first is higher: 0.421 ± 0.0279 E-score for the first, 0.3356 ± 0.00264 E-score for the second.

AAGGATTG and AAATATAA are within error of each other in binding signal: 0.247 ± 0.0253 E-score for the first, 0.208 ± 0.0739 E-score for the second.

AATCCGCG and AATCCGCA are within error of each other in binding signal: 0.396 ± 0.0375 E-score for the first, 0.395 ± 0.0273 E-score for the second.

First: ATCCCGCA
Second: AATCCGCT
The binding signal of the first is lower: 0.289 ± 0.00853 E-score for the first, 0.388 ± 0.0352 E-score for the second.

First: AATCCGCC
Second: ATTCCGCG
The binding signal of the first is higher: 0.372 ± 0.0634 E-score for the first, 0.256 ± 0.00946 E-score for the second.

ATTCCGCA and AATCCCCT are within error of each other in binding signal: 0.238 ± 0.0649 E-score for the first, 0.2621 ± 0.00234 E-score for the second.

AATCAGCG and ATCTTGGG are within error of each other in binding signal: 0.312 ± 0.0496 E-score for the first, 0.216 ± 0.0663 E-score for the second.

Going from AAATAGAT to ATCTGGTG, the binding signal rises from 0.264 ± 0.0472 E-score to 0.3327 ± 0.000333 E-score.

Compared with ATACATAT, ATATAGAT is higher in binding signal: 0.204 ± 0.0258 E-score for the first, 0.352 ± 0.0482 E-score for the second.

Compared with ATTTAAGA, ACGGATAC is higher in binding signal: 0.236 ± 0.0208 E-score for the first, 0.2607 ± 0.00125 E-score for the second.

First: AGGGATAT
Second: AAGGATCT
The binding signal of the first is higher: 0.353 ± 0.00472 E-score for the first, 0.335 ± 0.00404 E-score for the second.

Compared with ACGGATCT, AAGGATAT is higher in binding signal: 0.265 ± 0.053 E-score for the first, 0.387 ± 0.00749 E-score for the second.

First: ACGGATAT
Second: ATTATATA
The binding signal of the first is higher: 0.381 ± 0.03 E-score for the first, 0.215 ± 0.115 E-score for the second.

First: ATCTACAC
Second: AATTCTGT
The binding signal of the first is higher: 0.34 ± 0.0325 E-score for the first, 0.223 ± 0.0117 E-score for the second.

ATACGCTA and ATCATGAA are within error of each other in binding signal: 0.239 ± 0.0564 E-score for the first, 0.215 ± 0.0159 E-score for the second.

CAGATCTG and AAGATCTC are within error of each other in binding signal: 0.38 ± 0.0481 E-score for the first, 0.406 ± 0.00477 E-score for the second.

Compared with AAGATCTA, AAGATCAC is lower in binding signal: 0.356 ± 0.00732 E-score for the first, 0.225 ± 0.0928 E-score for the second.

With AAGATCTG the binding signal was 0.362 ± 0.0161 E-score.
